Compound activity from PubChem.
Sampled rows, rich in hits. Any-hit rate of the full collection: about 19%.
TDP1 cell CPT: growth inhibition of DT40 Tdp1-/-;hTDP1 cells with camptothecin (screen for TDP1 inhibitors); chicken DT40 Tdp1-/-;hTDP1 cells + 20 nM CPT, ATP luminescence, 48 h; Potency, µM (highest dose often 46.2 µM), inactives show at the top dose activity change, negative = growth inhibition, most hits filed as inhibitors; 12% of 420,000 active; also: nearly all actives have a fitted effect of over 55% in size
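Chicken DT40 Tdp1-/- cells stably complemented with human TDP1 were seeded at 400 cells/well in medium containing 20 nM camptothecin, exposed to pin-transferred compounds, and grown at 37 °C for at least 48 hr. Viability was read as ATP luminescence.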
TDP1 cell noCPT: qHTS for Inhibitors of human tyrosyl-DNA phosphodiesterase 1 (TDP1): qHTS in cells in absence of CPT | DT40 Tdp1-/- hTDP1 cells, no CPT, ATP luminescence, 48 h | Potency, µM (titrated, usually from 46.2 µM), for inactives: at the top dose activity change, negative = growth inhibition, actives largely listed as inhibitors | 15% of 420,000 active; also: nearly all actives have a fitted effect of over 55% in size
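A cellular qHTS used chicken DT40 cells lacking endogenous Tdp1 but carrying stably transfected human TDP1. Compounds were applied without camptothecin, and cell growth kinetics were judged by ATP-dependent luminescence after ≥48 hr.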
KB-3-1 cytotox: KB-3-1 parental cell cytotoxicity | KB-3-1 viability, CellTiter-Glo ATP luminescence, 72 h | Potency, µM (highest dose often 46.1 µM), hits mostly cytotoxic | 1.4% of 400,000 active | AID 1347075; also: nearly all actives have a fitted effect of over 60% in size
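Screening of KB-3-1 cells (DMEM, 10% FBS, phenol-red free) ran from lowest to highest compound concentration; after 72 h at 37 °C viability was read luminescently and curves fitted.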
HT1080NT lethal: kills 2HG-producing HT-1080-NT fibrosarcoma cells. HT-1080-NT fibrosarcoma viability, CellTiter-Glo ATP luminescence, 48 h. Potency, µM (titrated, usually from 46.1 µM), without a hit: at the highest dose activity, negative = less viability, most hits filed as cytotoxic. 1.6% of 360,000 active;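 also: NT is the 2HG producing partner of a matched IDH1 knockdown line; 0% = DMSO-treated cells and -100% = media-only wells without cells; nearly all actives have a fitted effect of over 55% in size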
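750 cells/well, RPMI + 5% FBS; 2 h settle, compound pin-transfer, 48 h at 37 degrees C. CellTiter-Glo 10 min RT, luminescence. Normalized to DMSO and media-only wells.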
HT1080 IDH1KD tx: HT-1080 IDH1 knockdown cell toxicity (counter line); HT-1080 IDH1 knockdown viability, ATP luminescence, 48 h; Potency, µM (titrated, usually from 46.1 µM), for inactives: at the top dose activity, negative = toxicity, most hits filed as cytotoxic; 2% of 360,000 active;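 also: 0% = DMSO wells and -100% = cell-free medium wells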
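Viability of IDH1-knockdown HT-1080 fibrosarcoma cells was assessed by CellTiter-Glo after 48 h at 37 °C with titrated compound; concentration-effect curves were classified by fit quality and response size.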
KB-V1 cytotox: KB-V1 MDR subline cytotoxicity; AID 1347076; Potency, µM (top dose mostly 46.1 µM), most hits filed as cytotoxic; 3.4% of 400,000 active; KB-V1 MDR cells viability, CellTiter-Glo, 72 h; also: nearly all actives have a fitted effect of over 60% in size
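Compound-treated KB-V1 multidrug-resistant cells, 72 h, 37 degrees C; viability by CellTiter-Glo. Fitted qHTS curves give the values.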
* = called active by the depositor; i = inactive; ? = inconclusive; · = no result given; [ ] = another dose, or the depositor's remark. Calls follow the shape of the dose curve; as a rule, active = well fitted curve in the direction sought with a large enough effect; inconclusive = small, poorly fitted or top-dose-only effect, or another doubt; inactive = no such curve, though single readings can be large; an effect the other way counts as inactive or inconclusive. Unless noted, % is scaled to controls: 0 for no effect and ±100 for the full control effect; potency is read from the fitted curve at half-maximal effect.

SMILES | TDP1 cell CPT | TDP1 cell noCPT | KB-3-1 cytotox | HT1080NT lethal | HT1080 IDH1KD tx | KB-V1 cytotox
Cc1ccc(NS(=O)(=O)c2cccc(C(=O)NCC3CCCO3)c2)cc1 (configuration not stated) | -16.8% | ? | i | -4.5% | -5.2% | ?
CCCOc1ccc(-c2nc3ccc(Br)cc3c(=O)o2)cc1 | -6.1% | -9.1% | i | · | · | i
C=C(C)Cn1c(SCC(=O)Nc2cccc(C)c2)nc2sc3c(c2c1=O)CCCC3 | 9.2µM* | 13µM* | i | · | · | i
CC1=CC(=NOC(=O)c2cccc([N+](=O)[O-])c2)C=C(C)C1=O | 18.4µM* | 11.6µM* | i | ? | ? | i
Cc1ncc(CN2CCC(C(=O)Nc3ccc(Oc4cccnc4)cc3)CC2)cn1 | ? | -24.0% | i | -8.0% | -9.4% | ?
CCN(CC)c1ccc(C(=O)OCC(=O)Nc2cccc(S(=O)(=O)NC3=NCCCCC3)c2)cc1 | ? | 18.4µM* | ? | 2.2% | 9.4% | 20.6µM*
COc1ccccc1CCc1nnc(CCC(=O)N(C)Cc2cccc3cnccc23)o1 | ? | 23.1µM* | i | -2.3% | 1.5% | i
O=C(NCCc1ccccc1)c1ccc(CS(=O)(=O)Cc2ccccc2F)o1 | -16.2% | ? | i | 8.9% | 2.4% | 14.6µM*
CCCN(CC(=O)Nc1ccccc1C)C(=O)c1ccc(C)c(S(=O)(=O)N2CCCCC2)c1 | -13.6% | -28.9% | i | -16.2% | -17.9% | i
CC(=O)Nc1ccc(NC(=O)CC2Sc3ccccc3NC2=O)cc1 (configuration not stated) | ? | ? | i | · | · | ?
COc1ccc(OC(C)C(=O)N(C)Cc2nc(-c3ccc(OC)cc3)no2)cc1 (configuration not stated) | ? | ? | ? | ? | 0.0% | 18.4µM*
CC(=O)c1cccc(NC(=O)C2Cc3c(-c4ccco4)ccnc3O2)c1 (configuration not stated) | ? | 16.4µM* | ? | -14.9% | -28.1% | 4.61µM*
Cc1cccn2c(=O)c3cc(C(=O)NC(C)(C)C)n(C)c3nc12 | ? | 18.4µM* | · | · | · | ·
Cc1ccc2c(c1)-c1nc(-c3ccccc3)cc(-c3ccccc3)c1CO2 | -28.9% | ? | i | · | · | i
CCOC(=O)C1(Cc2ccccc2C)CCCN(C(=O)c2ccc3nccnc3c2)C1 (configuration not stated) | ? | 20.6µM* | i | 12.6% | 7.0% | ?
CCCC(=O)NC1=C(Cl)C(=O)c2ccccc2C1=O | 0.651µM* | 0.651µM* | ? | ? | 7.31µM* | ?
CCOC(=O)NNc1ccc(N(CC)CC(C)O)nn1 (configuration not stated) | -28.6% | -22.1% | · | · | · | ·
Oc1cc2cc(-c3csc(-c4ccc(F)cc4)n3)cc3c2n1CCC3 | ? | 20µM* | ? | · | · | i
Nc1ncnc2c1nc(Sc1ccc(Cl)cc1)n2[C@@H]1O[C@@H]2COP(=O)(O)O[C@H]2[C@H]1O | -13.8% | -8.8% | i | -0.3% | -0.6% | i
O=C(CSc1nc2ncc(Br)cc2[nH]1)c1cccc([N+](=O)[O-])c1 | -4.9% | -16.3% | i | 14.4% | 9.2% | i
Cc1ccccc1C(=O)NCCc1nnc(SCC(=O)Nc2nc(-c3ccccc3)cs2)n1C | -25.0% | ? | i | -9.9% | -14.9% | i
Oc1c(Br)cc(Br)cc1/C=N/N1CCN(Cc2ccccc2)CC1 | ? | ? | i | -1.9% | -3.4% | ?
CC(C)=CCC[C@@](C)(O)[C@H]1CC=C(C)CC1 | -8.2% | -2.6% | · | · | · | ·
COc1ccc(/C=N/NC(=O)c2cc(-c3cccnc3)nc3ccccc23)c(OC)c1 | ? | 4.61µM* | ? | 7.4% | 24.5% | i
O=C(CCc1ccco1)CCc1ccco1 | -14.2% | -13.6% | i | -1.7% | 16.5% | i
SMILES | TDP1 cell CPT | TDP1 cell noCPT | KB-3-1 cytotox | HT1080NT lethal | HT1080 IDH1KD tx | KB-V1 cytotox
CN(C)S(=O)(=O)c1ccc(NC(=S)NC(=O)c2cccs2)cc1 | ? | ? | i | 16.1% | 3.3% | i
COc1cc2ccccc2cc1C(=O)Nc1ccc2oc(-c3ccccc3)nc2c1 | 16.4µM* | 16.4µM* | i | · | · | i
COc1ccc(OC)c(S(=O)(=O)Nc2cc3c4c(c2)CC(=O)N4CCC3)c1 | ? | 14.6µM* | i | -23.5% | -12.8% | i
O=C(CSc1nc2ccccc2s1)N1N=C(c2cccs2)CC1c1ccc(F)cc1 (configuration not stated) | ? | ? | i | -0.6% | -5.2% | ?
Clc1ccc(-c2nnn3c2nc(N2CCCCC2)c2ccccc23)cc1 | 1.4% | 0.2% | i | · | · | i
COc1cc(NC(=O)c2sc3ncn(CC(=O)N4CCCCC4C)c(=O)c3c2C)cc(OC)c1OC (configuration not stated) | ? | 11.6µM* | i | 2.2% | 1.4% | ?
COc1ccc(N=Cc2nc(-c3ccccc3)oc2OC(=O)c2ccccc2)cc1 | 20.6µM* | 23.1µM* | i | -0.4% | -5.7% | i
COc1ccc(-c2cn3ccccc3n2)cc1[N+](=O)[O-] | 5.3% | -22.4% | i | -2.7% | -1.6% | ?
O=C(/C=C/c1ccc(O)c(O)c1)O[C@@H]1C[C@@](OC(=O)/C=C/c2ccc(O)c(O)c2)(C(=O)O)C[C@@H](O)[C@@H]1O | 3.0% | ? | · | · | · | ·
CN(Cc1ccccc1)c1nc(N)nc(Cl)c1C=O | -26.2% | ? | i | ? | 18.4µM* | i
Oc1ccc(Cl)cc1C1C=C(c2ccc3c(c2)OCO3)NC(c2ccc(Cl)cc2)N1 (configuration not stated) | 3.98µM* | 6.31µM* | i | · | · | i
O=C(CCC(=O)N1CCSc2ccccc21)NCc1ccccc1Cl | 10.3µM* | ? | · | · | · | ·
C[C@@H]1CN([C@@H](C)CO)C(=O)CCCn2nncc2CO[C@@H]1CN(C)C(=O)CCC(F)(F)F | -10.5% | -21.2% | i | 8.7% | 12.6% | i
CCOc1ccccc1CNC(=O)C1CCN(Cc2cc3ccccc3n2Cc2ccccc2)CC1 | ? | 16.4µM* | i | · | · | i
Cc1csc(N(C(=O)c2cccc(S(=O)(=O)N(C)C)c2)c2ccccc2)n1 | 14.6µM* | ? | ? | -14.1% | 0.2% | i
